Measured values: PubChem BioAssay (NCI)
This is part of a sample that, as a whole, favours compounds with a hit. Of some 83,000 tested, about 20% had one in any assay.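 For each line, cells grew in 96-well plates with the test compound present at a single concentration for 48 hours.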 A number with no mark means an inactive call. Calls of active or inactive are those of the source. Rule for the calls: active = growth percent below 10; inactive = the rest.

tested on: MDA-MB-435 melanoma; test: NCI-60 one-dose screen, 48 h (100 = growth as untreated, 0 = no growth, -100 = all killed); details: 10 µM unless noted

Q: For `Clc1cnc(Nc2ccc(OCCN3CCCC3)cc2)nc1NCc1ccco1`, which growth is on record?
A: 34.5%

Q: For `COc1ccc(Oc2nc(Nc3ccc(N4CCCCC4)nc3)ncc2NC(=O)c2cc(OC)cc(OC)c2)cc1`, which growth is on record?
A: -30.6% (active)

Q: Which growth does the source give for `CCCn1nc(-c2ccccc2)c2c(-c3ccccc3)onc2c1=O` here?
A: 8.42% (active)

Q: With `COc1ccc(/C(C)=C(\c2ccc(Cl)cc2)c2ccc(OCCCN(C)C)cc2)cc1F` as the compound, how does the growth read?
A: 29.4%

Q: For `CCN(CC)N=Nc1nn(C(=O)Nc2ccc(Cc3ccccc3)cc2)c2ccc(Cl)cc12`, which growth is on record?
A: 43%

Q: For `C=C1C(=O)O[C@H]2[C@H]1CC/C(COC(=O)NCc1ccc(Cn3c(=O)sn(CCCCl)c3=O)cc1)=C\CC[C@@]1(C)O[C@@H]21`, which growth is on record?
A: 26.8%

Q: Which growth does the source give for `NC(=S)N/N=C/C(=O)O` here?
A: 92.5%

Q: Which growth does the source give for `C=C(C)[C@@H]1CC[C@]2(CNCCO)CC[C@]3(C)[C@H](CC[C@@H]4[C@@]5(C)CCC(N)[C@@](C)(CO)[C@@H]5CC[C@]43C)[C@@H]12` (some centres undefined) here?
A: -75.7% (active)

Q: How did the growth turn out when `Clc1ccc2c(NCCCN3CCN(c4nc(-n5ccnc5)nc5ccccc45)CC3)ccnc2c1` was run?
A: 71.2%

Q: Which growth does the source give for `O=C1C(Cl)C(c2ccccc2Cl)N1n1cnnc1` (centres undefined) here?
A: 103%

Q: `COC(=O)c1ccc(CSc2nnc(-c3ccncc3)o2)cc1` was tested. Which growth did it give?
A: 106%

Q: How did the growth turn out when `C#CC[C@H](N)C(=O)O` was run?
A: 102% [20 µM]

Q: With `CN1CCN(C(=O)[C@]23CCC(C)(C)C[C@@H]2C2=CC[C@@H]4[C@@]5(C)Cc6c([nH]c7ccccc67)C(C)(C)[C@@H]5CC[C@@]4(C)[C@]2(C)CC3)CC1` as the compound, how does the growth read?
A: 84.6%

Q: Which growth does the source give for `Cc1cc(N2CCCCC2)nc(N(CCNc2ccnc3cc(Cl)ccc23)Cc2ccccn2)n1` here?
A: 68.1%

Q: For `CCN(CC)c1ccc(Nc2ccc(CC(=O)c3ccccc3)cc2)cc1`, which growth is on record?
A: 80.2%

Q: `COc1ccc(/C=C2\C=C(c3ccccc3)N(CCc3ccccc3)C2=O)cc1OC` was tested. Which growth did it give?
A: 36%

Q: Which growth does the source give for `CCn1nc(C#Cc2c(C)ccc3c(Nc4ccc(Cl)cc4)nccc23)c2c(N)ncnc21` here?
A: -26.3% (active)

Q: For `Cc1ccc(S(=O)(=O)Nc2sccc2-c2nc(-c3ccccc3)no2)cc1`, which growth is on record?
A: 95.6%

Q: Which growth does the source give for `CCCCCOC(=O)c1cccc(NC(=O)CN(CC)CC)c1` here?
A: 101%

Q: For `COc1cc2oc(-c3cccc(C(=O)Nc4ccc(C#N)cc4)c3)cc(=O)c2c(O)c1OC`, which growth is on record?
A: 68.3%

Q: For `COc1ccc(-n2ncn(CCCCCCn3cnn(-c4ccc(OC)cc4)c3=O)c2=O)cc1`, which growth is on record?
A: 102%

Q: For `COc1ccc(C2CC(c3ccccc3)=NN2c2nc(C)c(C(C)=O)s2)cc1` (centres undefined), which growth is on record?
A: 103%

Q: `CC(C)(C)CC(C)(C)Nc1c(-c2ccc(-c3ccccc3)cc2)nc2cnccn12` was tested. Which growth did it give?
A: 82.7%

Q: How did the growth turn out when `N#Cc1cccc(-c2nc3ccccn3c2NCCN2CCOCC2)c1` was run?
A: 102%

Q: `C=C1C(=O)O[C@H]2[C@H]1CC/C(COC(=O)/C=C/C(=O)NCc1ccc(Cn3c(=O)sn(-c4ccccc4)c3=O)cc1)=C\CC[C@@]1(C)O[C@@H]21` was tested. Which growth did it give?
A: -26.6% (active)

Q: With `CCC(C)NCc1ccccc1` (centres undefined) as the compound, how does the growth read?
A: 108%

Q: With `CC(C)n1nc(C#Cc2cccc3cc(-c4cccc(C(F)(F)F)c4)ncc23)c2c(N)ncnc21` as the compound, how does the growth read?
A: 67.3%

Q: Which growth does the source give for `CCNCCNc1cc(-c2ccc(C#N)cc2)c(C#N)c2nc3ccccc3n12` here?
A: 13.9%

Q: How did the growth turn out when `CC[C@@H](C[C@H](CCO)c1ccccc1)c1cc2ccccc2o1` was run?
A: 102%

Q: For `CCN(CCO)CC(=O)c1cc(Cl)cc(Cl)c1Cl`, which growth is on record?
A: 105%

Q: With `C=C1C(=O)O[C@H]2[C@H]1CC/C(Cn1cc(CNCCc3c[nH]c4ccc(Cl)cc34)nn1)=C\CC[C@@]1(C)O[C@@H]21` as the compound, how does the growth read?
A: 68%

Q: With `C=C1c2c(C)nn(-c3ccc(N)cc3)c2N(C)C23CC1C1(C)c4c(C)nn(-c5ccc(N)cc5)c4N(C)C(C)(CC12)C3` (centres undefined) as the compound, how does the growth read?
A: 70.4%

Q: How did the growth turn out when `COc1ccc(Nc2ncc(Br)c(NCCCNC(=O)C3CCC3)n2)cc1` was run?
A: 53.8%

Q: How did the growth turn out when `CC(C)n1nc(C#Cc2cccc(NC(=O)c3cccc(C(F)(F)F)c3)c2)c2c(N)ncnc21` was run?
A: 2.12% (active)

Q: Which growth does the source give for `COC(=O)c1ccc2oc(NC(=O)c3ccc(N4CCOCC4)c([N+](=O)[O-])c3)nc2c1` here?
A: 107%

Q: `COc1cc2oc(-c3cccc(C(=O)Nc4ccc(C)cc4)c3)cc(=O)c2c(OC)c1OC` was tested. Which growth did it give?
A: 27.9%

Q: `COc1ccc(/C=C(\C#N)n2nnc3cc(F)c(F)cc32)c(OC)c1OC` was tested. Which growth did it give?
A: 45.7%

Q: For `C=C(CNCCc1ccc(O)cc1)[C@@H]1CC[C@]2(COC3CCCCO3)CC[C@]3(C)[C@H](CC[C@@H]4[C@@]5(C)CCC(NCCO)C(C)(C)[C@@H]5CC[C@]43C)[C@@H]12` (some centres undefined), which growth is on record?
A: -89.8% (active)

Q: Which growth does the source give for `C[C@@H]1CC[C@@H]2[C@@H]1[C@H](OC(=O)c1ccc3ccccc3c1)[C@]1(C3CCCCC3)C[C@@H](OC(=O)CO)[C@@]2(C)O1` here?
A: 72.1%
